Measurements from the supplement of paper PMC6555819.

Legend:
Assay in all cases: PBM binding z-score (relative to random genomic background probes); higher = stronger binding; sequences stand for … in GC…GCGATTGACAGCGTAGAATGAAGG
[1] = test system: FXR:RXRa (NR concentration 270 nM, RXRa partner concentration 90 nM)
How it was run: (§1)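 Binding buffer was PBS pH 7.4 with 2% milk, 0.02% Triton X-100, 1 mM DTT, 0.2 mg/mL BSA and 0.4 mg/ml salmon testes DNA. In it, ligand-free nuclear receptor dimers were incubated 1 h on custom Agilent 4×180K protein-binding microarrays carrying double-stranded probes. Antibodies against each partner (one per run) detected binding, and z-scores were calculated against random background probes after regression normalization of scanned fluorescence.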

[2] = test system: LXRa:RXRa (NR concentration 270 nM, RXRa partner concentration 90 nM)
How it was run: as §1

[3] = test system: LXRa homodimer (NR concentration 270 nM)
How it was run: as §1

[4] = test system: LXRb:RXRa (NR concentration 270 nM, RXRa partner concentration 90 nM)
How it was run: as §1

[5] = test system: LXRb homodimer (NR concentration 270 nM)
How it was run: as §1

[6] = test system: PPARa:RXRa (NR concentration 270 nM, RXRa partner concentration 90 nM)
How it was run: as §1

[7] = test system: PPARg:RXRa (NR concentration 180 nM, RXRa partner concentration 90 nM)
How it was run: as §1

[8] = test system: PPARg:RXRa 270nM:90nM, anti-RXR (NR concentration 270 nM, RXRa partner concentration 90 nM)
How it was run: as §1

[9] = test system: PPARg:RXRa 30nM:10nM, anti-RXR (NR concentration 30 nM, RXRa partner concentration 10 nM)
How it was run: as §1

[10] = test system: PPARg:RXRa 90nM:30nM, anti-RXR (NR concentration 90 nM, RXRa partner concentration 30 nM)
How it was run: as §1

[11] = test system: PPARg:RXRa DBDmut IVT, anti-RXR (DBD mutation: RXRa K156A/R161A, NR concentration 270 nM, RXRa partner concentration 90 nM)
How it was run: as §1

[12] = test system: PPARg:RXRa IVT, anti-PPARg (NR concentration 270 nM, RXRa partner concentration 90 nM)
How it was run: as §1

[13] = test system: PPARg DBDmut:RXRa IVT, anti-PPARg (DBD mutation: PPARg1 K132A/R137A, NR concentration 270 nM, RXRa partner concentration 90 nM)
How it was run: as §1

[14] = test system: PPARg DBDmut IVT, anti-PPARg (DBD mutation: PPARg1 K132A/R137A, NR concentration 270 nM)
How it was run: as §1

[15] = test system: PPARg homodimer (NR concentration 180 nM)
How it was run: as §1

[16] = test system: PXR:RXRa (NR concentration 270 nM, RXRa partner concentration 90 nM)
How it was run: as §1

[17] = test system: PXR homodimer (NR concentration 270 nM)
How it was run: as §1

[18] = test system: RARa:RXR (NR concentration 270 nM, RXRa partner concentration 90 nM)
How it was run: as §1

[19] = test system: RARa homodimer (NR concentration 270 nM)
How it was run: as §1

[20] = test system: RARb:RXRa (NR concentration 270 nM, RXRa partner concentration 90 nM)
How it was run: as §1

Sequence | PBM binding z-score [1] | PBM binding z-score [2] | PBM binding z-score [3] | PBM binding z-score [4] | PBM binding z-score [5] | PBM binding z-score [6] | PBM binding z-score [7] | PBM binding z-score [8] | PBM binding z-score [9] | PBM binding z-score [10] | PBM binding z-score [11] | PBM binding z-score [12] | PBM binding z-score [13] | PBM binding z-score [14] | PBM binding z-score [15] | PBM binding z-score [16] | PBM binding z-score [17] | PBM binding z-score [18] | PBM binding z-score [19] | PBM binding z-score [20]
ATCCCTAGGTAAAGTTCAGTGAAAGATCGATAGA | 0.939 | 1.71 | 1.52 | 1.19 | 0.53 | 1.8 | 2.37 | 3.48 | 1.57 | 3.25 | 0.383 | 1.01 | 0.372 | 0.771 | 1.6 | 1.63 | 2.29 | 0.943 | 1.49 | 2.39
GCGACTGGGGTATCAGCAGGTTACCATAACTTAA | -0.215 | 0.488 | -0.233 | 0.757 | -0.459 | 0.871 | 0.146 | 0.0504 | -0.489 | -0.489 | 1.21 | 0.938 | -0.348 | -0.554 | 0.313 | -0.149 | -0.238 | 0.3 | -0.218 | 0.249
CGTCCTAGGTCATAGGAGGTCAGTGAAGACAGAT | 5.53 | 6.34 | 3.87 | 5.18 | 0.0467 | 4.91 | 3.72 | 4.05 | 1.4 | 3.09 | 3.43 | 4.34 | -0.339 | -0.4 | 2.53 | 6.01 | 1.28 | 4.21 | 1.08 | 4.6
ATCGCAAGGTCGAAGGTGAGTATACCCACCCGAA | 1.5 | 1.58 | -0.525 | 1.16 | -0.359 | 3.01 | 2.77 | 3.69 | 0.969 | 2.25 | -0.513 | 1.21 | 0.246 | -0.257 | 0.231 | 1.89 | -0.311 | 2.65 | -0.621 | 2.41
CGTCCAAGGTCAAGGTCAGTTAAAGAGACTCGAA | 7.98 | 6.08 | 1.79 | 4.95 | 1.26 | 6.11 | 6.45 | 6.18 | 2.97 | 5.03 | 3.64 | 4.64 | 0.996 | 0.327 | 3.84 | 5.2 | 1.12 | 5.74 | 1.83 | 5.81
TATACCGGGTCAAAGGCCAGAGTACGAATGTCGA | 5.68 | 5.19 | 1.56 | 3.95 | 1.32 | 6.35 | 8.61 | 7.39 | 6.12 | 7.45 | 2.58 | 5.47 | 0.885 | 1.2 | 2.12 | 3.61 | 0.647 | 4.89 | 0.935 | 3.88
TCTGCTAGGTAAGTTGGTCAGCTAACGAGCTGCC | -0.553 | -0.651 | -0.909 | -0.852 | -0.795 | -0.166 | -0.748 | 0.411 | 1.22 | 0.642 | 0.619 | 0.862 | -0.126 | -0.493 | -1.41 | -0.474 | -1.39 | -0.538 | -1.81 | -0.235
TCATACAGGTAAATGCTAGGTGAAAGTCCGATCT | 0.695 | 0.892 | 0.122 | 0.729 | 0.432 | 1.07 | 0.609 | 2.04 | 3.75 | 2.83 | 2.68 | 1.46 | 0.656 | 0.391 | 0.443 | 0.585 | 0.0342 | 0.804 | 0.732 | 0.542
CCTCGGAGGACAACAGCAGGTCAGAGCTGCCAGA | 0.202 | 0.89 | 0.459 | 0.176 | -0.75 | 0.561 | 0.1 | -0.313 | -0.784 | -0.736 | 0.0913 | -0.0313 | -0.897 | -1.32 | 0.749 | 0.458 | -0.253 | 0.722 | 0.0209 | 2.04
